Bioassay records deposited in PubChem BioAssay by National Center for Advancing Translational Sciences (NCATS).
Rows were chosen to be rich in hits. Some 12% of all compounds tested hit in one or more screens of this group.
Sm TGR inh – qHTS Assay for the Inhibitors of Schistosoma Mansoni Peroxiredoxins. purified TGR, DTNB reduction, TNB absorbance 405 nm. Potency, µM (doses to about 114 µM), actives largely listed as inhibitors. 3% of 360,000 active. AID 485364, 2010; active = well fitted inhibition curve with a large enough effect; also: nearly all actives have a fitted effect of over 60% in size
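TGR 20 nM + NADPH 100 uM (dispensed conc.), cpd preinc 15 min RT; start with NADPH (500 uM addition) then DTNB (15 mM addition). Kinetic TNB absorbance, 405 nm filter. Four-parameter Hill fit across titration.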
FMDV antiviral – High Throughput Screening for Foot and Mouth Disease Virus Antivirals. FMDV antiviral cell-based qHTS. Potency, µM (titrated, usually from 57.9 µM), hits mostly inhibitors. 1.2% of 410,000 active; calls by dose curve; tested in HEK293T cells; also: read-out not given here; nearly all actives have a fitted effect of over 45% in size
CHX counter – Cycloheximide Counterscreen for Small Molecule Inhibitors of Shiga Toxin; 12% of 300,000 active; max response, %; cell reporter, cycloheximide protein synthesis inhibition counterscreen; in the data active = max response mostly above about 13%, no sharp cut-off; inactive = mostly below about 14%; also: read at 38.3 µM for the half of the compounds with a filed dose
Shiga toxin inh – A qHTS for Small Molecule Inhibitors of Shiga Toxin. Vero cells, Shiga toxin protein synthesis inhibition reporter. 9.2% of 290,000 active. inhibition, % at 38.7 µM; in the data active = inhibition mostly above about 28%, no sharp cut-off; inactive = mostly below about 43%
Numbers stand for hits.

`O=C(Cc1ccccc1)OCC(=O)c1ccccc1` gave Sm TGR inh inactive, FMDV antiviral inactive, CHX counter 30 and Shiga toxin inh inactive.
Screening COc1cccc(-c2nnc3sc(-c4ccco4)nn23)c1 returned Sm TGR inh inactive, FMDV antiviral inactive, CHX counter 39.2 and Shiga toxin inh inactive.
`CC(=O)Nc1ccn(C2CC3OCC(NC(=O)C(NC(=O)OC(C)(C)C)C(C)OCc4ccccc4)C3O2)c(=O)n1` (stereo not given) gave CHX counter inactive and Shiga toxin inh inactive.
For N/C(=N\c1nc2ccccc2o1)NC(=O)c1cccc(Cl)c1 the results were Sm TGR inh inactive, FMDV antiviral inactive, CHX counter inactive and Shiga toxin inh inactive.
For CC[C@@H](C)[C@@H](CO[C@@H](Cc1ccccc1)C(=O)N[C@@H](CCS(C)(=O)=O)C(=O)OC(C)C)NC[C@@H](N)CS the results were FMDV antiviral inactive, CHX counter inactive and Shiga toxin inh inactive.
Screening CC(O)(c1ccccc1)c1nc(-c2ccc3c(c2)OCO3)cs1 (stereo not given) returned FMDV antiviral inactive.
Screening C/C(CC(=O)Nc1ccc(Cl)c(Cl)c1)=N\NC(=O)Cc1ccccc1 returned Sm TGR inh inactive, FMDV antiviral inactive, CHX counter inactive and Shiga toxin inh inactive.
For O=C(N/N=C/C=C/c1ccco1)/C(=C/c1ccccc1)NC(=O)c1ccccc1 the results were Sm TGR inh 45µM, FMDV antiviral inactive, CHX counter inactive and Shiga toxin inh inactive.
For O=C(c1ccc(F)cc1)N1CCC(c2ccccc2)C1 (stereo not given) the results were Sm TGR inh inactive, FMDV antiviral inactive, CHX counter 41 and Shiga toxin inh 68.
`COc1ccc2[nH]c(C(=O)Nc3ccc4c(c3)OCO4)cc2c1` gave Sm TGR inh inactive, FMDV antiviral inactive, CHX counter 53 and Shiga toxin inh 100.
CC(=O)Nc1ccc(C(=O)OCCc2ccccc2)cc1 was read as Sm TGR inh inactive, FMDV antiviral inactive, CHX counter 42 and Shiga toxin inh 64.
`Cc1oc(-c2ccc(-c3ccccc3)cc2)nc1CN(CCO)C(C)C` gave Sm TGR inh inactive, FMDV antiviral inconclusive, CHX counter 37.2 and Shiga toxin inh inactive.
For COC(=O)C1=C(C)N(c2ccc(F)c(Cl)c2)C(=O)C1 the results were Sm TGR inh 25µM, FMDV antiviral inactive, CHX counter inactive and Shiga toxin inh inactive.
Screening Nc1c(C(=O)Nc2ccc(Br)cc2)sc2nc(-c3ccco3)ccc12 returned Sm TGR inh 0.79µM, FMDV antiviral inconclusive, CHX counter 29 and Shiga toxin inh 38.
